# In paper PMC4336329 (PLoS ONE, 2015):
# The whole screen tested about 310,000 compounds, of which about 14,000 (4.5%) showed an effect of 50% or more. The effect is printed as a negative number. The sample holds strong results, similar compounds and a random draw of the others, so the mix is not that of the screen.
# Target: human ether-à-go-go-related gene (hERG) potassium channel (human, UniProt Q12809)
# Test: primary screen, population patch clamp on CHO cells stably expressing hERG; higher = less effect of the substance
# Method: Briefly, Chinese hamster ovary (CHO) cells stably expressing the hERG channel were dislodged from tissue culture flasks and dispensed into PPC plates. […] During the recording, background leak currents were estimated by a 100 ms step to -80 mV from an initial holding potential of -70 mV and subtracted from the subsequent current measurement. The campaign was conducted in two phases using slight differences in recording protocol. In the first phase, the initial voltage pulse used a 100 ms step to -30 mV from a holding potential of -70 mV, a 2 s conditioning step to +25 mV, and a 2 s test step to -30 mV. During the second phase of the screen, the potential during the conditioning step was raised to +45 mV. In both phases of the campaign, a secondary voltage pulse was applied using the same parameters as the second phase initial pulse. The initial and secondary pulses were applied in the absence of compound, and upon application of 1 μM and 10 μM test concentrations. […]
# 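Further: peak tail current of the secondary pulse compared with the same well before compound.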
# Chain of human ether-à-go-go-related gene (hERG) potassium channel (Q12809 whole entry, looked up): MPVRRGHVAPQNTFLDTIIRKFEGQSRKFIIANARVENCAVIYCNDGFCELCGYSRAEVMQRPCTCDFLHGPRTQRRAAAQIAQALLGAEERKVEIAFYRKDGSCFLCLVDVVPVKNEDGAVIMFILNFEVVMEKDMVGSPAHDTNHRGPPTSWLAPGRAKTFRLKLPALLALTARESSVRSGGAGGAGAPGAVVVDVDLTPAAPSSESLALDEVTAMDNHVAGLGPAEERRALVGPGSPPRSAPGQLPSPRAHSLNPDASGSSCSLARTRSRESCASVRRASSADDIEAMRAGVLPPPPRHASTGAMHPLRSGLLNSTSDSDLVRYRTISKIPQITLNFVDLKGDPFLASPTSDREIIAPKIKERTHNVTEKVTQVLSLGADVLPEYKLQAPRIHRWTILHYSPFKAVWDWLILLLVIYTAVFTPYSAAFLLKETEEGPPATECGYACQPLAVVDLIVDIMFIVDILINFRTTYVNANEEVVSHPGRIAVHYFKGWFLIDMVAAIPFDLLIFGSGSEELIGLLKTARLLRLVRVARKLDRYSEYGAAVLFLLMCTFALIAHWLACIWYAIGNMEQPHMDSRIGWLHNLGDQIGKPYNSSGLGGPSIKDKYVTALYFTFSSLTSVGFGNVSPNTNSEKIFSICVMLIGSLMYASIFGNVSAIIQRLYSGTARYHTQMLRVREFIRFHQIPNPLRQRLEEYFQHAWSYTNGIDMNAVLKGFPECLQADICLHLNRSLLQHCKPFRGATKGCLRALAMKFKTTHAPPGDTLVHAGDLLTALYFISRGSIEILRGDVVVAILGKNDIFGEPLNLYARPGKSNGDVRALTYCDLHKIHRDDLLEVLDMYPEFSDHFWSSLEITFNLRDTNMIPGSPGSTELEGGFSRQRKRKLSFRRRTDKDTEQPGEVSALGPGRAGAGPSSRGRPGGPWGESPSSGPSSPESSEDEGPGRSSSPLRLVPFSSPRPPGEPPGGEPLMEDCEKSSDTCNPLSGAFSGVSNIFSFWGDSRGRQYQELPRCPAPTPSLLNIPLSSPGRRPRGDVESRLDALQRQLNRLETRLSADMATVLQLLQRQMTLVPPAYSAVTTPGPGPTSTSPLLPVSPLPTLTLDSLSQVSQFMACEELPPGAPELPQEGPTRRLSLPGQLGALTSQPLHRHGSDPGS
row,Compound,"hERG current change (%, negative = inhibition) at 10uM [%]"
1,COc1ccccc1CCNC(C)CCc1ccc(O)cc1 (centres unmarked),-52.5
2,Cc1noc(C)c1NC(=O)NCCN1CCN(Cc2ccccc2)CC1,13.7
3,COc1ccc(OCC(=O)N2CCc3c([nH]c4ccccc34)C2c2ccccn2)cc1 (centres unmarked),21.4
4,CC1CCCN(C(=O)CN2C(=O)C(C)Oc3ccccc32)C1 (centres unmarked),8.2
5,Cc1cc(NC(=O)CN2C(=O)NC(C)(c3ccccc3)C2=O)no1 (centres unmarked),-55.5
6,O=C(CNC(c1ccccc1)c1ccccc1)Nc1cc([N+](=O)[O-])ccc1Cl,10.7
7,O=C(Nc1ccc(-n2cnnn2)cc1)C1CCCN1C(=O)NC1CCCCC1 (centres unmarked),-63.3
8,Cc1ccc2oc(C(=O)NCCC3CCCCO3)c(C)c2c1 (centres unmarked),-11.5
9,Nn1c(SCC(=O)Nc2ccc(F)cc2)nnc1-c1ccccn1,-53.6
10,Cc1ccc(S(=O)(=O)NCCC(=O)N2CCC(C(N)=O)CC2)cc1C,-6.54
11,O=C(CNC(=O)c1ccccc1)OCc1nnc(-c2ccc(Cl)cc2)o1,-10.4
12,CSc1nc(C)cc(-n2ccc(=O)[nH]c2=O)n1,-3.54
13,CCCn1nnnc1SCC(=O)Nc1sc(C)c(C)c1C#N,0.801
14,Cc1ccc(C(=O)N2CCC(Cc3ccccc3)CC2)cc1[N+](=O)[O-],-63.8
15,Cc1ccc(C(=O)NC2CCSC2=O)cc1 (centres unmarked),7.89
16,O=C(O)c1ccc(N2C(=O)c3cccnc3C2=O)cc1,16.9
17,CCN1CCCC1CNC(=O)CN1C(=O)COc2ccc(C)cc21 (centres unmarked),-12.4
18,CCC1CCCCN1CCCNC(=O)CSc1nc2nc(C)c(Cc3ccc(C)cc3)c(C)n2n1 (centres unmarked),-47.8
19,O=C(CCS(=O)(=O)Cc1ccccc1)N1CCN(c2ccccc2)CC1,-7.79
20,Cn1c(CSCc2ccc(F)cc2)nnc1SCC(=O)N1CCN(c2ccccc2)CC1,-70.7
21,Cc1ccc(CN2CCSCC2)c(C)c1,16.9
22,COc1cccc(NC(=O)CCS(=O)(=O)c2cccs2)c1,14

row,Compound,"hERG current change (%, negative = inhibition) at 10uM [%]"
1,COc1cc(C=O)ccc1OCc1ccncc1,16.5
2,CCOC(=O)c1[nH]c2ccc(F)cc2c1NC(=O)CN1CCc2cc(OC)c(OC)cc2C1,-0.0862
3,O=[N+]([O-])c1ccccc1/C=C/C=N/Nc1nc(N2CCCCC2)nc(N2CCCCC2)n1,-12.2
4,O=C(CCN1CCN(C/C=C/c2ccccc2)CC1)Nc1ccc(Cl)cc1,-78.2
5,COc1cccc(CNC(=O)CCC2CCCN(C(=O)C3CCOCC3)C2)c1 (centres unmarked),1.51
6,COC(=O)c1ccccc1NC(=S)NC(NC(=O)COc1ccccc1)C(Cl)(Cl)Cl (centres unmarked),7.66
7,Cn1ncc(Br)c1C(=O)N/N=C/c1cccc(OC2CSC2)c1,-8.23
8,O=C(NC(=S)N1C[C@H]2C[C@H](C1)c1cccc(=O)n1C2)c1ccc(Cl)cc1,-8.28
9,CCCCCCC1CC(C)(C(=O)C[NH2+]c2nncs2)OC1=O.[Br-] (centres unmarked),-66.3
10,COC(=O)C1=C(C(=O)OC)SC2(S1)C(C(=O)OC)=C(C(=O)OC)SC1=C2c2cccc(C)c2NC1(C)C,-51.6
11,NC(=O)CSc1nccn1Cc1ccc(Cl)cc1,19.1
12,CCN1CCCC1CNC(=O)c1cc(COc2ccc(C)c(C)c2)on1 (centres unmarked),-65.2
13,COc1cc(CNCC2CCCO2)ccc1OCC(N)=O.Cl (centres unmarked),16.3
14,CCN(CC)CCOC(=O)C(Cc1cccc2ccccc12)CC1CCCO1.O=C(O)C(=O)O (centres unmarked),-53.8
15,COc1ccc2cc(C(=O)C3CCCN(C(=O)/C=C/c4ccccn4)C3)ccc2c1 (centres unmarked),-18.3
16,CCn1cc(C(=O)NCC(OC)OC)c(=O)c2cc(S(=O)(=O)N3CCC(C)CC3)ccc21,-28.8
17,O=C(NCCc1ccccc1)C1CCCN(c2ncnc3c2nc2n3CCCCC2)C1 (centres unmarked),-59.9
18,C/C(=C\C(=O)c1cccnc1)Nc1ccc(O)cc1,-6.35
19,CN(CC(=O)Nc1cccc(C#N)c1)Cc1ccc(Cl)cc1,-34.1
20,CSc1ccccc1C(=O)C1CCCN(Cc2c(C)n(C)n(-c3ccccc3)c2=O)C1 (centres unmarked),-16.2
21,O=C(CCn1c(=O)[nH]c2ccsc2c1=O)N1CCN(c2ccc([N+](=O)[O-])cc2)CC1,-35.2
22,O=C(c1cccc(S(=O)(=O)NCc2ccccc2)c1)N1CCN(c2cccc(C(F)(F)F)c2)CC1,-4.17

row,Compound,"hERG current change (%, negative = inhibition) at 10uM [%]"
1,Cc1cccc2sc(NC(=O)c3ccc(OCC4CCCO4)cc3)nc12 (centres unmarked),9.85
2,COc1ccccc1NC(=O)CSc1ccc2nnc(-c3ccncc3)n2n1,-31.3
3,COc1ccc2c(c1)[nH]c1c(=O)n(/N=C/c3ccc(OC)c(CN4CCCCC4)c3)cnc12,-64.3
4,CCN(CC)c1nc(N2CCN(CCO)CC2)nc2ccccc12.Cl,-27.8
5,c1ccc(-n2cccc2)c(N2CCCCC2)c1,3.76
6,Cc1cc(OC(C)C(=O)N/N=C/CC(C)c2ccccc2)ccc1Cl (centres unmarked),16.1
7,CCOc1ccc(N2C(=O)CC(Cc3ccc(Br)cc3)C2=O)cc1 (centres unmarked),5.77
8,NS(=O)(=O)c1ccc(NC(=O)COC(=O)CSc2n[nH]c(-c3ccccc3)n2)cc1,12
9,O=C(Nc1ccccc1Cl)NC1(C(=O)N2CCOCC2)CCCCC1,17.5
10,CC(NS(=O)(=O)c1ccc(Br)cc1)C(=O)NC1CCCCCC1 (centres unmarked),5.35
11,C=CCn1c(COc2cccc(C)c2)nnc1SCn1nnc2ccccc2c1=O,-5.37
12,COc1ccccc1-n1c(=O)c2c3c(sc2n2c(SC)nnc12)CCC3,-12.5
13,O=C(CN1C(=O)C2CC=CCC2C1=O)Nc1ccc(S(=O)(=O)NC2=NCCCCC2)cc1 (centres unmarked),1.02
14,CCCN(CC(=O)Nc1ccccc1OC)C(=O)Cc1ccc2c(c1)CCC2,-18.1
15,Cc1cc(N2CCC(C(=O)NC3CCCCC3)CC2)nc(-c2ccccc2)n1,-49.6
16,Cc1nc2c(-c3ccc(F)cc3)c(C)nn2c(C)c1CCC(=O)N1CCC(Cc2ccccc2)CC1,-21.2
17,CCNc1c(NS(=O)(=O)c2ccc(OC)cc2)c(=O)oc2ccccc12,-24.3
18,CCOC(=O)CSc1nnc(Cc2ccccc2)n1CC1CCCO1 (centres unmarked),5
19,Cc1ccc(NC(=O)/C(=C/c2cccc([N+](=O)[O-])c2)NC(=O)C2CCCCC2)c(C)c1,-18.7
20,Cc1ccc2c(C)c(C(=O)N3CCN(C4CCS(=O)(=O)C4)CC3)oc2c1C (centres unmarked),-4.49
21,CCCN(CC1CC1)C(=O)COC(=O)c1[nH]c(C)c(C(=O)OCC)c1C,-5.5
22,Br.CCCn1c(=N)n(CC(=O)OCC)c2ccccc21,-4.66

row,Compound,"hERG current change (%, negative = inhibition) at 10uM [%]"
1,CN(C)S(=O)(=O)c1ccc(NC(=O)COc2ncnc3sccc23)cc1,15.7
2,CC(Sc1nncn1-c1ccccc1)C(=O)Nc1cccc([N+](=O)[O-])c1 (centres unmarked),-17.2
3,COc1cc(OC)cc(C(=O)Oc2c(CN3CCOCC3)cc(Cl)c3cccnc23)c1,-15.5
4,CC(=O)N=c1c(C#N)cc2c(=O)n3cccc(C)c3nc2n1Cc1ccco1,-35.3
5,CC(C)Cc1nc(SCc2cccnc2)c2c(=O)n(C)c(=O)n(C)c2n1,-8.32
6,Cc1ccc(Cn2nnc3c(=O)[nH]c(C4CCCN(C(=O)Nc5ccc(F)cc5)C4)nc32)cc1 (centres unmarked),-5.1
7,CCOc1ccc(CN(C)CC(O)COC(c2ccc(OC)cc2)c2ccc(OC)cc2)cc1 (centres unmarked),-77.4
8,O=C(NCCO)C(=O)NCC1OCCCN1S(=O)(=O)c1cc(F)ccc1F (centres unmarked),13.6
9,O=C(/C=C/c1ccccc1[N+](=O)[O-])NNC(=O)c1ccncc1,-7.86
10,CCn1c(SCc2ccc(F)cc2)nnc1-c1nn(-c2ccccc2)ccc1=O,-35.1
11,COc1ccc(-c2c(C)oc3c(CN4CCCCC4C)c(O)ccc3c2=O)cc1 (centres unmarked),-16.6
12,NCCNC(=O)c1c(NC(=O)c2ccccc2)sc2c1CCCC2,15.4
13,O=C(CN1CCN(Cc2ccc3c(c2)OCO3)CC1)N1CCc2[nH]c3ccc(F)cc3c2C1,-62.8
14,Cc1nc2cc(C(=O)O)ccc2n1C1CCCCC1,7.52
15,CCOC(=O)c1[nH]c2ccc(C)cc2c1N=C(C)N(C)C,-9.99
16,CCCc1cc(N2CCCC(C(=O)Nc3ccc(OC)cc3OC)C2)n2ncnc2n1 (centres unmarked),-51.4
17,Cc1cc(OC(C)C(=O)NC2CCN(Cc3ccccc3)CC2)c2c(C)cc(=O)oc2c1 (centres unmarked),-15.2
18,Cc1cc(C)c(C)c(S(=O)(=O)N2CCN(Cc3nc4ccccc4[nH]3)CC2)c1C,0.133
19,CCN(CC)CCNC(=O)c1ccccc1N,-5.76
20,O=C(CSc1nnc(NC(=O)c2ccccc2F)s1)Nc1ccccc1F,30.9
